Assay results published in the OligoGym collection.

Molecular target: FNTB
Experiment: pooled miR-30 sensor sort-seq; sequence = guide strand
Settings: shRNA
Note: reference of the scale not given here.

Row | Sequence | sensor-assay potency score (higher = more potent)
1 | TTGACTGCTGCATATGTGGGTG | -0.313
2 | TCTGTAGCCACTATCTGGGGGA | 0.162
3 | ATCTGTAGCCACTATCTGGGGG | -0.8
4 | TTTGCCTGTTCTATGGACGTGA | 0.213
5 | TACAAGGTGGTTGAACTTGTAA | -0.905
6 | TACTGAAGAAGCTTCTCTCTGT | 0.515
7 | TTAAGCTCCTCAAAACCTGGGA | -0.317
8 | TTCTGTAGAAAGTATGTAGTGG | 0.598
9 | TCCTCCTTCAAATCGCATCTGC | -0.214
10 | TATAAACCTTGTCTGACTGGGG | 0.554
11 | TTTTCTTCTACTTTTGCCTGTT | 0.0828
12 | TCATGCAACATGGCTCCGCTGC | -1.29
13 | TTGAACTTGTAAGAACTGAAGA | -0.977
14 | TAGAAAGTATGTAGTGGCCTGG | -0.497
15 | TCCACCAGCTTGTTGCAGCGGC | -1.13
16 | TTGTCGAAGGCCTCTTTTCAGA | -1.02

Molecular target: FOXK1
Experiment: as above
Settings: shRNA

Row | Sequence | sensor-assay potency score (higher = more potent)
17 | TTTGACTCATCCTTGGGGCTGT | 0.206
18 | TTCTTTGTGATAGAGCGACGTG | -0.986
19 | TAAACTGTTCGTGGGAACCGCA | -0.882
20 | TGGATCTTGATGGCCGTGCTGG | -0.887
21 | TTGCTGCAAACTCTGCTGCCAG | -1.02
22 | TGATAGAGCGACGTGAACTGGA | 0.268
23 | TTCAAAGAGAGGTTGTGCCGGA | 0.647
24 | ATGAGGAACTCGAACTCGCGGC | -0.982
25 | TTGGGTCGCAAGGAGCTGCAAA | -0.645
26 | TTGCCGGCTAAACTGTTCGTGG | -1.1
27 | TTTGATAAAGTAACGGTTCAAA | -0.935
28 | TTTGGGAATACCGGTACTCTGG | -1.08

Molecular target: FOXN4
Experiment: as above
Settings: shRNA

Row | Sequence | sensor-assay potency score (higher = more potent)
29 | TTGCCATCTGCTGCAGCCGAGG | -1.85
30 | TGAGTTTCGAATAATTCCTGAC | -0.212
31 | ATGTTGATGAAGTCTACAGGAG | -1.25
32 | ATTCCTGACATTATGGATGAGG | -0.583
33 | TCCTCCATCTTGTCGATGCGGG | -1.47
34 | TAGATCTCGCTCACAGGCAGGC | -0.142
35 | TCAGTGTTCATGTCGGTGCTGA | -0.14
36 | TTCAGAGACAGGTTGTGCCGCA | 0.475
37 | TCAGCTTGTCCAACTCCTCAGG | -0.891
38 | TGAAGCTGTAGATCTCGCTCAC | 0.304
39 | TTGAGATGAATGCACAGCCACG | -1.27
